According to ChEMBL document CHEMBL3988442, “University of Dundee, Small-Polar-MMV Screening Library” (2021):
In all, about 48,000 compounds went through this assay and about 13,000 (27%) showed an effect of 50% or more. This is one part of the list.

tested on: Wolbachia pipientis; experiment: Anti-Wolbachia Cell-Based Screen; type: functional; set-up: scale not given: in the data most compounds retested in dose-response had high values; settings: 5 µM

| SMILES | Percent Effect [%] |
| --- | --- |
| Cc1nc(CN2CCc3ncnc(-c4ccccc4)c3CC2)cs1.O=C(O)C(F)(F)F | -8.271 |
| O=C(O)C(F)(F)F.O=C(O)C(F)(F)F.O=C1COC2(COCCN(Cc3cccnc3)C2)CN1c1ccoc1 (centres undefined) | -8.923 |
| Cc1cc(C)n(CC2CN(Cc3cccc(C(N)=O)c3)CCO2)n1 (centres undefined) | -10.5 |
| CC(O)CN1CC2(CCC1=O)CCN(Cc1cc(F)ccc1Cl)CC2 (centres undefined) | 0.5458 |
| CC[C@@]1(O)CCN(C(=O)CCNC(=O)c2ccc(F)cc2)C[C@H]1O | -29.52 |
| Cn1nc(C2CCCN(Cc3ccc(F)cc3F)C2)c2nccnc21 (centres undefined) | 118.1 |
| Cc1nc(-c2cnn(C)c2)nc2c1CN(C(=O)c1ccc[nH]1)CC2 | -2.829 |
| COc1ccccc1C(O)CNC(=O)Nc1ncccc1C (centres undefined) | 0.5949 |
| CC(C)c1cc(C(=O)NCC(O)C2CCOCC2)nn1C(C)(C)C (centres undefined) | -4.207 |
| CC(=O)N(C)c1nc(CN2CCCC2Cn2nc(C)cc2C)cs1 (centres undefined) | 89.05 |
| COC(=O)C1CCCN1C(=O)c1ccc(Br)cc1F (centres undefined) | 19.55 |
| Cc1cnn(CC2CN(c3ncnc4ccsc34)CCO2)c1 (centres undefined) | -19.26 |
| COc1ccccc1Oc1ncccc1CNC(=O)[C@@H](N)CCO | -18.01 |
| CCOC(=O)C1(Cc2cccc(OC)c2)CCCN(Cc2ncc[nH]2)C1 (centres undefined) | 25.22 |
| COc1ccc(CN2CC(O)CN(C(=O)c3ccccc3)CC2=O)cc1 (centres undefined) | 119 |
| CCc1cnc(CN(C)C2CCN(CCS(C)(=O)=O)C2)o1 (centres undefined) | -2.122 |
| CC(C)CNC(=O)COc1cccc[n+]1[O-] | -1.693 |
| Cc1ccc(Cl)c(NC(=O)c2cccc(CN3CC[C@H](O)C3)c2)c1 | 25.72 |
| O=C(c1cnc(-c2ccccn2)s1)N1CCCC(n2cccn2)C1 (centres undefined) | 116.5 |
| O=C(CC1CCc2ccccc21)NC1(C(=O)O)CCCC1 (centres undefined) | 9.016 |

| SMILES | Percent Effect [%] |
| --- | --- |
| CCc1ccc(CNC(=O)CCNS(=O)(=O)c2cn(C)c(C)n2)s1 | -8.825 |
| CCC(=O)N1CCCC1c1n[nH]cc1-c1ccccc1F (centres undefined) | 184.8 |
| CNc1cc2c(nn1)CCN(C(=O)c1ccoc1)C2 | 3.239 |
| Cc1nc(CN2CCC(N(C)Cc3nnc(C4CC4)n3C)C2)cs1 (centres undefined) | 109.7 |
| Cc1cnc(N2CCC3(C2)C(=O)N(C)CCN3Cc2cccnc2)nc1.O=C(O)C(F)(F)F.O=C(O)C(F)(F)F (centres undefined) | 1.691 |
| CCN(CC)Cc1cn2c(n1)CN(C(=O)Cc1ccsc1)CC2.O=C(O)C(F)(F)F | 83.51 |
| CCn1ccc2ccnc(CC3CN(C(=O)Cn4ccnc4C)C3)c21.O=CO | 124.4 |
| N[C@H]1CN(C(=O)c2ccccc2OCCc2ccccc2)C[C@@H]1C1CC1 | 18.87 |
| Cc1c(NC(=O)c2noc3c2CCCC3)cnn1C | 77.55 |
| CCS(=O)(=O)c1ccc2c(c1)OCCCO2 | -4.006 |
| COc1ccc2c(c1)CN(Cc1nc3c(cnn3C)c(=O)[nH]1)CC2 | -2.019 |
| CCNC(=O)N1CCC(NC(=O)NCCc2cccc(C)c2)C1 (centres undefined) | -4.75 |
| O=C(O)C(F)(F)F.O=C(c1cccs1)N1CCOCC2(C1)CN(c1cccnc1)C(=O)CO2 (centres undefined) | 114.5 |
| Cc1ccccc1C(CC(=O)NCc1n[nH]c(N)n1)c1ccccc1 (centres undefined) | -7.585 |
| CCN(CC)CCSc1nnc(N2CCN(c3ccccc3)CC2)s1 | -12.7 |
| CCOc1ccc(CN2CCNC(C(=O)NC3CC3)C2)cc1CO (centres undefined) | -28.15 |
| CC(NC(=O)NCC(C)(C)O)c1ccc(-c2cncnc2)cc1 (centres undefined) | -6.963 |
| OC1(CNc2ccc(Br)cn2)CCSCC1 | 5.842 |
| Cc1nc(CN(Cc2cccs2)C2CCS(=O)(=O)C2)oc1C (centres undefined) | -2.391 |
| O=C(O)C(F)(F)F.O=C(O)C(F)(F)F.c1cncc(CN2CCCn3nnc(COCC4CC4)c3C2)c1 | -24.42 |

| SMILES | Percent Effect [%] |
| --- | --- |
| Cc1ccc(S(=O)(=O)NC2CCC(=O)NC2)cc1Br (centres undefined) | -11.56 |
| CC1Cc2ccccc2N1Cc1occc1C(=O)OCC(N)=O (centres undefined) | -8.495 |
| COc1ccc(CN2CCn3cc(Cn4cccn4)nc3C2)cc1.O=C(O)C(F)(F)F | -6.787 |
| Cc1cnn(C2CCCN(C(=O)c3ccc(C(N)=O)cn3)C2)c1 (centres undefined) | 85.91 |
| CN(C)CC(=O)N1CCCC1c1cncc(Oc2ccc(F)cc2)n1 (centres undefined) | 102.5 |
| COc1ccccc1-c1ncc(CN2CCCC[C@H](N(C)C)C2)s1 | -5.387 |
| CN1C[C@@H](NC(=O)c2ccccc2)C[C@H]1c1nc(-c2cnccn2)no1 | -2.532 |
| O=C(NCCCN1CCOCC1)c1ccc(-n2ccc3ccccc32)s1 | 91.37 |
| c1csc(N2CCN(Cc3nnnn3C3CC3)CC2)n1 | -36.32 |
| Cn1ccc2c(-c3cc(N4CCCCC4)ncn3)ccnc21 | 102.2 |
| COCCOCC(=O)N(Cc1cccc(C)c1)C(C)C | -6.619 |
| CCCc1n[nH]cc1C(=O)N1CCCC(c2nccn2CC2CC2)C1 (centres undefined) | 2.109 |
| CN(C)C(=O)CN1CCC2(CC1)CC(=O)c1ccc3ccccc3c1O2 | 109.8 |
| N#Cc1c(N)nc2c(c1-c1cnc(N3CCCC3)nc1)COCC2 | 84.51 |
| Cc1cc(C)n(CC2CCCN2Cc2ccc(F)cc2C#N)n1 (centres undefined) | -16.28 |
| CCOCCN1CCN(Cc2nc(C3CC3)no2)CC1CC (centres undefined) | -17.64 |
| Cc1nc(CN(C)S(=O)(=O)c2ccccc2Br)no1 | 4.725 |
| Cc1cnc(N2CCC3(CCC(C(=O)NC(C)C)OC3)CC2)nc1 (centres undefined) | -9.523 |
| COc1ccccc1NC(=O)c1ccc(C)n1C | 99.48 |
